Screening data (PubChem BioAssay)
rCAG binder: binders of r(CAG) RNA repeats, primary screen, biochemical, fluorescence; 1.3% of 370,000 active; inhibition, % at 3 µM; r(CAG) RNA repeat, TO-PRO-1 dye displacement fluorescence;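 active = inhibition above the plate cutoff, the mean of all test compounds on that plate plus 3 SD, cut at about 35% in these data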;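 also: 0% = DMSO alone and 100% = 100 µM mitoxantrone as full dye displacement; higher means more dye released from RNA so lower well fluorescence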
ABCB6 inh 2: ABCB6 transporter inhibitors, primary screen, K562-ABCB6 cells, flow cytometry, MLPCN library | ATP-binding cassette sub-family B member 6 (Homo sapiens), Q9NP58 | K562-ABCB6 porphyrin accumulation, 1 h; stronger effect = lower value | fluorescence ratio to DMSO, % at 10 µM | 0.19% of 360,000 active;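 active = fluorescence ratio to DMSO below 75%, the collection mean minus 3 SD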;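 also: signal is porphyrin accumulated inside mitochondria; 100% equals median channel fluorescence of DMSO control wells; lower ratio means ABCB6 inhibition with less porphyrin fluorescence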
Target sequence (Q9NP58 whole entry, looked up): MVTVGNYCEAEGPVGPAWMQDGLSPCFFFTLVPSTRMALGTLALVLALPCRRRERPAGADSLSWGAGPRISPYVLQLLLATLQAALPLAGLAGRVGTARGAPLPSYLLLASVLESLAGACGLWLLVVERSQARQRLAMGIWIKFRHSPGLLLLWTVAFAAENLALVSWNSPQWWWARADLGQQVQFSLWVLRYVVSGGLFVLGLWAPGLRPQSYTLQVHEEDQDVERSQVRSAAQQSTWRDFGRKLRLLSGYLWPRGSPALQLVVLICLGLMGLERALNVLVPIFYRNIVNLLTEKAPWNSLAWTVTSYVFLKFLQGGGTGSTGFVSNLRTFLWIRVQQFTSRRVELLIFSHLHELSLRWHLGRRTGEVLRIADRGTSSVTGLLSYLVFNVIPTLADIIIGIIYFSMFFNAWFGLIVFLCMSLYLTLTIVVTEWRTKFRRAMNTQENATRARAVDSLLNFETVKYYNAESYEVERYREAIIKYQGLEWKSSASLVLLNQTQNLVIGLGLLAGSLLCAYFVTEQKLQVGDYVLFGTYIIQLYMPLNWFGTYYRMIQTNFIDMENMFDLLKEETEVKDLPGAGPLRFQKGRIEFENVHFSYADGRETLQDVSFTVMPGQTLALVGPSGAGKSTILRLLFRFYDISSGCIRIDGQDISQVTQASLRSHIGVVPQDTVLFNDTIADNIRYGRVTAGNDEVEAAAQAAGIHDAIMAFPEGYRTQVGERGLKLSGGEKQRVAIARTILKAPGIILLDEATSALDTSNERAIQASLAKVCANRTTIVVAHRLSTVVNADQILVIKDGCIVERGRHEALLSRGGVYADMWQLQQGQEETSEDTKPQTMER
Exocytosis inh: LAMP-1 surface exposure blockers, TALL-104 cells – cell-based, flow cytometry, MLPCN library, primary screen. TALL-104 LAMP-1 surface exposure; cells stimulated with thapsigargin and PMA. inhibition, % at 10 µM. 0.66% of 360,000 active. AID 651702, 2012;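 active = inhibition above about 55%, limit read from the data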
PG9 binder: binders of HIV-1 gp120 antibody PG9, primary screen, biochemical, TR-FRET | HIV-1 gp120 / PG9 antibody interaction | TR-FRET gp120-PG9 antibody binding | inhibition, % at 6.7 µM | 0.43% of 360,000 active; in the data active = inhibition above about 8.5%
ABCB6 blocker 1: ABCB6 transporter inhibitors, confirmation, K562-ABCB6 cells, flow cytometry, cherry pick 1 | shares compounds with ABCB6 inh 2 | K562-ABCB6 porphyrin accumulation, 1 h; stronger effect = lower value | ratio response (% of DMSO), % at 10 µM | 700 tested, under 10 active | AID 602430, 2012;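 active = repeat-averaged ratio response below 75% of DMSO, the collection mean minus 3 SD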;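 also: median porphyrin fluorescence at 575 nm with 488 nm excitation from mitochondria; lower ratio means less porphyrin signal so ABCB6 inhibition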
Starred values were filed as active, the others as inactive; . = no result shown. Sampled rows, rich in hits. Any-hit rate of the full collection: about 2.5%.

SMILES | rCAG binder | ABCB6 inh 2 | Exocytosis inh | PG9 binder | ABCB6 blocker 1
O=[N+]([O-])c1cccc(COc2ncnc3cc([N+](=O)[O-])ccc23)c1 | 5.2 | 10.0* | 0.7 | -1.1 | 96.0
O=C(CN1CCCCC1)Nc1cccc(Br)c1 | 3.4 | 69.0* | -5.9 | 0.8 | 98.0
c1ccc(COc2cccc(-c3cc4nc(NCCN5CCOCC5)ccn4n3)c2)cc1 | 8.5 | 98.0 | 3.8 | 2.2 | .
Cc1ccc(NC(=O)CC2SCCNC2=O)cc1Cl (configuration not stated) | 1.1 | 67.0* | 0.3 | -2.5 | 100.0
Cc1cccc(NC(=O)C(C)OC(=O)c2ccccc2NS(=O)(=O)c2cc(C)c(C)c([N+](=O)[O-])c2)c1 (configuration not stated) | 10.2 | 97.0 | -1.5 | -2.7 | .
COC(=O)c1cc(Br)c(=O)n(-c2ccccc2OC)c1 | 9.3 | 99.0 | 3.3 | 6.1 | .
O=C(O)c1ccc(CSCc2ccco2)cc1 | -0.3 | 74.0* | 8.1 | -2.5 | 99.0
CN(C)S(=O)(=O)c1cccc(NC(=O)COC(=O)CCSc2ccc(Cl)cc2)c1 | 3.9 | 71.0* | 1.0 | -1.4 | 101.0
Fc1ccc(CNc2ncnc3cc(Cl)ccc23)cc1 | 0.0 | 9.0* | 2.1 | -1.2 | 100.0
O=C(/C=C/c1ccccc1)Nn1c(-c2cccs2)nc2ccccc2c1=O | 12.2 | 98.0 | 2.5 | -1.7 | .
O=C(CSc1nnc(-c2ccc(F)cc2)o1)Nc1ccc(S(=O)(=O)N2CCCCCC2)cc1 | 0.4 | 31.0* | 1.5 | 0.6 | 98.0
O=C(c1cccs1)N1CCC(c2nc3c(nnn3Cc3cccc(Cl)c3)c(=O)[nH]2)CC1 | 2.3 | 101.0 | 9.5 | -2.2 | 99.0
O=C(c1cccs1)N1CCC(c2nc3c(nnn3Cc3c(Cl)cccc3Cl)c(=O)[nH]2)CC1 | 2.9 | 96.0 | 29.9 | 0.2 | 100.0
Cc1nc(-c2noc(-c3cccc(Cl)c3)n2)c(C(F)(F)F)o1 | -0.4 | 101.0 | -3.3 | -1.4 | .
COc1ccc(NC(=O)c2sc3nc4n(c(=O)c3c2C)CCC4)c(OC)c1 | . | . | . | . | 102.0
CC(C)c1ccc(OCC(=O)NCc2ccccc2)cc1 | -6.6 | 95.0 | -4.0 | -0.8 | .
Cc1ccc(C)c(NC(=O)CN(C)C(=O)C2=NNC(=O)CC2)c1 | 3.5 | 100.0 | -5.9 | -1.5 | .
COc1cccc(NC(=O)c2sc3nc4n(c(=O)c3c2C)CCC4)c1 | 5.1 | 24.0* | -9.1 | -2.3 | 102.0
CCn1c(SCC(=O)NC2CC2)nc2ccccc21 | 2.8 | 97.0 | -2.4 | 1.7 | .
Cc1nn(C(C)(C)C)c(OC(=O)c2cccs2)c1S(=O)(=O)c1ccccc1 | -8.9 | 74.0* | 3.9 | 0.5 | 101.0
Cc1ccc(-n2nc3c(c2NC(=O)C2CCCC2)CS(=O)(=O)C3)cc1 | 3.2 | 10.0* | -15.7 | -1.4 | 95.0
Cn1cc(/C=N/NC(=O)c2cc3cc(Br)ccc3o2)c2ccccc21 | 7.5 | 103.0 | -8.3 | 1.1 | .
O=C(O)c1ccc(/C=N\Nc2ccc(S(=O)(=O)N3CCOCC3)cc2[N+](=O)[O-])cc1 | 1.0 | 100.0 | 2.1 | -0.8 | .
CCOC(=O)c1ccccc1NC(=O)CSc1nnc(Cc2cccn2C)n1-c1ccc(F)cc1 | -1.4 | 65.0* | 8.1 | 0.3 | 100.0
CC1(C(=O)NS(=O)(=O)c2ccccc2)CCN1C(=O)C1(c2ccc(Cl)cc2)CC1 (configuration not stated) | 15.5 | 71.0* | 14.5 | -0.9 | 102.0
SMILES | rCAG binder | ABCB6 inh 2 | Exocytosis inh | PG9 binder | ABCB6 blocker 1
COc1ccc(C2C(C(=O)c3ccco3)=C(O)C(=O)N2CC2CCCO2)cc1OC (configuration not stated) | 1.1 | 95.0 | -1.7 | -0.5 | .
OC(COc1ccc(Br)cc1)Cn1ccnc1 (configuration not stated) | 0.1 | 74.0* | 1.1 | -0.2 | 99.0
Cc1ccccc1NC(=O)CN1C(=O)S/C(=C\c2ccc(-c3cc(C(=O)O)ccc3C)o2)C1=O | 10.2 | 90.0 | -2.7 | -3.8 | .
CCOC(=O)CN1C(=O)N[C@@H](c2cccc(C(F)(F)F)c2)[C@H](C(C)=O)[C@H]1C | -7.5 | 102.0 | -12.9 | -1.9 | .
Cc1cc(C)c(NC(=S)N(CCCN2CCN(C)CC2)Cc2cccs2)c(C)c1 | -8.7 | 105.0 | 11.2 | -0.2 | .
O=C(NCc1cccc(Cl)c1)c1ccc2ccccc2n1 | 0.3 | 70.0* | 8.7 | -0.9 | 99.0
Cc1cc(CNC(=O)COC(=O)Cn2[nH]c(=O)c3ccccc3c2=O)cc(C)c1O | -2.3 | 97.0 | 2.5 | 0.6 | .
CCOC(=O)N1CCN(CC(=O)Nc2ccc(C)cc2)CC1 | -5.8 | 72.0* | 6.5 | -2.1 | 96.0
Cc1ccccc1Cc1c(C)nc2c(C(=O)NCc3ccco3)cnn2c1C | . | 70.0* | 13.4 | . | 99.0
Cc1c(C(=O)Nc2ccc(OC(F)(F)F)cc2)sc2nc3n(c(=O)c12)CCC3 | 3.0 | 66.0* | 0.4 | 0.1 | 98.0
COc1cc(-c2cc3nc(NCCc4ccc(S(N)(=O)=O)cc4)ccn3n2)cc(OC)c1OC | 9.2 | 60.0* | 14.9 | -1.2 | 100.0
CCCn1c(SCC(=O)Nc2ccc(C(=O)Nc3ccccc3OC)cc2)n[nH]c1=O | -0.7 | 68.0* | -5.0 | 1.4 | 98.0
NNC(=O)c1cccc(S(=O)(=O)Nc2cccc(C(F)(F)F)c2)c1 | 6.2 | 100.0 | -0.4 | -0.7 | .
O=C1C(C=Nc2ccccc2)=C(O)c2ccccc21 | 2.6 | 71.0* | -1.6 | 1.1 | 97.0
C[C@@H]1CN([C@@H](C)CO)C(=O)c2cc(N(C)C)ccc2O[C@@H](C)CCCCO[C@@H]1CN(C)Cc1ccc2c(c1)OCO2 | 2.1 | 95.0 | -1.5 | -4.4 | .
CC(=O)Nc1cccc(NC(=O)c2sc3ncn(CC(=O)N4CCCCC4)c(=O)c3c2C)c1 | 3.9 | 101.0 | -1.7 | 0.3 | 99.0
Cc1ccccc1OCCNC(=O)CSc1ccc(C(F)(F)F)cc1[N+](=O)[O-] | 4.9 | 70.0* | -4.8 | -0.4 | 99.0
O=S(=O)(NCc1ccccc1)NCc1ccccc1F | -3.0 | 96.0 | -8.2 | -0.6 | .
CC(C)C(=O)N1CCN(c2ccccc2NC(=O)c2ccco2)CC1 | -0.4 | 100.0 | 15.2 | -2.5 | .
CC(NC(=O)COC(=O)C1CCN(c2ccc(C(F)(F)F)cn2)CC1)c1ccc(F)cc1 (configuration not stated) | -2.3 | 105.0 | -1.6 | -0.8 | .
COc1ccccc1Oc1nc2c(c(=O)n(Cc3ccccc3F)c(=O)n2C)n1C | -3.3 | 74.0* | -1.0 | 0.6 | 98.0
Cc1ccc(C)c(Cc2c(C)nc3c(C(=O)N4CCOCC4)cnn3c2C)c1 | -6.7 | 93.0 | 2.4 | -2.2 | 101.0
CCOc1ccc(C(=O)NCC(C)C)cc1 | -2.4 | 74.0* | -1.5 | 1.5 | 100.0
